# Hsp70 act – switches on Hsp70 transcription | HeLa Hsp70 promoter luciferase reporter, luminescence; scaled: vehicle 0, proteasome-inhibitor control 100% | activation, % at 10 µM | hit rate 0.04% among 200,000;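 active means activation above the mean across all tested compounds plus 3 SD, cutoff set per campaign, cut at about 5.5% in these data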;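 further: 100% = MG132 at 30 µM as the positive control and 0% = DMSO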
# GalR3 antag – blocks the human galanin receptor 3 | O60755 | hit rate 0.44% among 360,000 | HEK293 GalR3-CNG cAMP membrane potential fluorescence; galR3 body fused to GalR1 C-terminus | inhibition, % at 3 µM;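 active means inhibition above the screen-wide average plus 3 SD, cut at about 13% in these data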;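 further: forskolin and galanin both at EC90 stimulate the cells; cAMP rise reported by CNG channel membrane potential dye signal; 0% = forskolin plus galanin with DMSO and 100% = forskolin alone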
# Target sequence (O60755 1-299 limits assumed): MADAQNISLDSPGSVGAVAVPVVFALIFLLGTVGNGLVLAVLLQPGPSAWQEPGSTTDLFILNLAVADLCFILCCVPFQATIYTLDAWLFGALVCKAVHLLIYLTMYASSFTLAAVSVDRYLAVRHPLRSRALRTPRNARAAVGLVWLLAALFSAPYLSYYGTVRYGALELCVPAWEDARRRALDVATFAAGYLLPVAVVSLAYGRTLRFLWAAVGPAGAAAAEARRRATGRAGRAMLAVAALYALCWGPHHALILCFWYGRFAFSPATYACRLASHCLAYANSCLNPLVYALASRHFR
# HIF activator – HIF pathway transcriptional activation. AID 1910. U2OS HRE-luciferase reporter, luminescence; normalized: DMSO 0%, desferrioxamine 100%. hit rate 0.32% among 300,000. activation, % at 7.5 µM (by protocol);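 active means mean activation of at least 10% of the iron chelator positive control signal, with at least half of replicates also reaching 10%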
# SMARCA2 act – SMARCA2 function activation, primary screen. MG213 cells, MMTV-luciferase reporter, dexamethasone, overnight. activation, % at 9.1 µM. hit rate 1% among 370,000; in the data active means activation above about 7.8%;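 further: 0% = vehicle wells and 100% = reference activator wells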
# GAA850 FXN act – increases GAA850 frataxin promoter reporter activity. HEK293 lucGAA850 FXN promoter luciferase reporter, 24 h; percent of 10 µM SAHA response. activation, % at 6 µM. hit rate 0.56% among 360,000;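 active means activation above the average of all compounds screened plus 3 SD, cutoff fixed separately per campaign, cut at about 7.5% in these data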;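 further: 0% = DMSO wells and 100% = 10 µM SAHA wells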
# Hsp70 act DR – dose-dependent Hsp70 transcriptional activation; shares compounds with Hsp70 act; HeLa hsp70.1pr-luc reporter, luciferase luminescence; calls only at 99 µM; hit rate 10% among 70;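 active means over 50% activation at some tested dose; inactive means under 50% activation at every tested dose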
# GAA30 counter – GAA30 FXN promoter activation counter-screen | activation, % at 6 µM | HEK293 lucGAA30 FXN promoter luciferase, 24 h; DMSO = 0%, 5 µM ipriflavone = 100% | hit rate 66% among 1,900 | shares compounds with GAA850 FXN act;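 active means mean activation above the mean of solvent-only control wells plus 3 SD, cut at about 22% in these data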;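 further: counterscreen of GAA850 promoter hits where activity marks nonselective or luminescence artifacts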
# FXN GAA850 conf – confirmation of GAA850 frataxin (FXN) promoter activators | shares compounds with GAA850 FXN act | HEK293 lucGAA850 FXN promoter luciferase reporter, 24 h; 100% = activation by SAHA | activation, % at 6 µM | hit rate 86% among 1,900 | AID 588351;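 active means mean activation above a set limit taken from the primary screen, cut at about 8% in these data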;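 further: 0% = DMSO wells and 100% = 10 µM SAHA wells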
# GalR3 conf – confirmation of human galanin receptor 3 antagonists | AID 652245 | inhibition, % at 3 µM | HEK293 GalR3 CNG cAMP biosensor, membrane potential fluorescence; galR3 fused to GalR1 carboxy tail; challenged with forskolin and galanin at EC90 | shares compounds with GalR3 antag | hit rate 59% among 1,600;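 active means inhibition above the primary screen's cutoff, the mean inhibition of all screened compounds plus 3 SD, cut at about 13% in these data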;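 further: 0% = forskolin plus galanin and 100% = forskolin alone with DMSO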
# CNG parental – parental cell agonism counter-screen for GalR3 antagonists | shares compounds with GalR3 antag | HEK293-CNG parental cells, cAMP membrane potential fluorescence; normalised: DMSO wells 0%, forskolin wells 100% | activation, % at 3 µM | hit rate 10% among 1,600 | AID 652268; in the data active means activation above about 1.3%
# An asterisk follows results filed as active; i = inactive; / = no result given. Sampled rows, rich in hits. Any-hit rate of the full collection: about 2.2%.
SMILES,Hsp70 act,GalR3 antag,HIF activator,SMARCA2 act,GAA850 FXN act,others
CCCC/C(C)=C/[C@@H](NP(=O)(c1ccccc1)c1ccccc1)c1ccccc1,0,-10,0,0,9.2*,GAA30 counter=13;FXN GAA850 conf=5
C[C@]12CCC3C(CC[C@H]4C[C@@H](O)CC[C@]34C)[C@H]1C=CC2=O (some centres not stated),/,-4,/,0,9.4*,
COC(=O)C1CC(OC(C)=O)C(=O)[C@H]2C1(C)CC[C@H]1C(=O)OC(c3ccoc3)CC12C (some centres not stated),/,1,/,-4,/,
C=C1[C@@H](C)C2[C@H](Cc3ccccc3)NC(=O)[C@]23[C@H](OC(C)=O)/C=C/[C@@](C)(O)C(=O)[C@@H](C)C/C=C/[C@H]3[C@@H]1O (some centres not stated),/,/,/,6,/,
CNc1cc(Cl)c2nonc2c1[N+](=O)[O-],18*,39*,0,-13,-10,Hsp70 act DR=i;GalR3 conf=31*;CNG parental=0
CCOP(=O)(OCC)C(C)(C)NC(=O)C(Cl)(Cl)Cl,0,-4,-1,4,0,
CC1CN(c2ccc([N+](=O)[O-])c3cccnc23)CC(C)N1 (configuration not stated),0,-4,0,0,9.6*,
CC12CCC(O)CC1CCC1C2CCC2(C)C(C3=CC(=O)OC3)CCC12O (configuration not stated),/,30*,/,-9,-14,
CC(=O)OC1CC(OC2C(O)CC(OC3C(O)CC(OC4CCC5(C)C(CCC6C5CC(O)C5(C)C(C7=CC(=O)OC7)CCC65O)C4)OC3C)OC2C)OC(C)C1OC1OC(CO)C(O)C(O)C1O (configuration not stated),/,12,/,-12,-14,
Cc1cc(N2CCNC[C@H]2C)ccc1N1CC[C@H](O)C1,/,-7,/,2,/,
O=[N+]([O-])c1ccc(Cl)c([N+](=O)[O-])c1,/,/,/,-3,8.0*,GAA30 counter=38*;FXN GAA850 conf=78*
C=CCN(CC#CCO)Cc1ccc(OC)cc1OC,/,/,/,-3,/,
COC(=O)C1CN(C#N)N(c2ccc(Cl)cc2)C12c1ccccc1-c1ccccc12 (configuration not stated),6.6*,/,-4,/,-15,Hsp70 act DR=i
CCCC(=O)N1c2ccc(Cl)cc2C(c2ccccc2)=NCC1C(=O)NC(C)(C)C (configuration not stated),/,/,/,0,/,
CCN1CCN(c2ccc([N+](=O)[O-])cc2C=C2C(=O)NC(=O)NC2=O)CC1,0,-4,24*,-1,-1,
O=C(NCCN1CCC2(CC1)C(=O)NCN2c1ccccc1)c1ccc(F)cc1,/,-9,/,-3,/,
C[C@H](NC(=O)OCc1ccccc1)C(=O)NC(Cc1ccccc1)P(=O)(Oc1ccccc1)Oc1ccccc1 (some centres not stated),/,/,/,-2,/,
CCOP(=O)(C#CC(C)(C)C)C1(O)CCCCC1 (configuration not stated),0,-5,98*,0,-2,
COc1ccc(CNCCc2c[nH]c3ccccc23)c(OC)c1OC,/,-12,0,-2,8.1*,GAA30 counter=13;FXN GAA850 conf=8.7*
COC1C(O)C(C)OC(OC2CCC3(C)C(CCC4C3C(O)CC3(C)C(C5=CC(=O)OC5)CCC43O)C2)C1O (configuration not stated),/,28*,/,-11,-15,
C[C@]12CC[C@H](O)C[C@H]1CC[C@@H]1[C@@H]2CC[C@]2(C)[C@@H](C3=CC(=O)OC3)CC[C@]12O,/,26*,/,-12,-13,
CCOC(=O)c1c(NS(=O)(=O)c2ccccc2)n(CCCOC)c2nc3ccccc3nc12,0,-5,455*,-4,0,
O=C(c1cccnc1)c1cc2ccccc2[nH]1,0,-2,16*,-2,-1,
CN1CC[C@@H]2CN[C@H](c3ccccc3)C[C@@H]21,/,-7,/,0,/,
O=[N+]([O-])c1ccc(N2CCCC2)c2ncccc12,0,6,0,-2,2,
SMILES,Hsp70 act,GalR3 antag,HIF activator,SMARCA2 act,GAA850 FXN act,others
O=C1NC(=O)N(c2ccccc2)C(=O)/C1=C/C=C/c1ccco1,/,-1,2,5,6,
Fc1ccc2nc(-c3ccc(CN4CCC(n5nnc6ccccc65)CC4)cc3)c(-c3ccccc3)nc2c1,/,-6,/,-2,/,
C=CCn1c(O)c(C(CC)=NCc2cc(OC)cc(OC)c2)c(=O)[nH]c1=O,0,-1,0,-2,5,
O=C1NC(=O)N(Cc2ccco2)C(=O)/C1=C/C=C/c1ccco1,/,11,3,0,10*,GAA30 counter=-4;FXN GAA850 conf=26*
O=C(NC(CCC(O)CO)P(=O)(Oc1ccccc1)Oc1ccccc1)OCc1ccccc1 (configuration not stated),/,/,/,0,/,
COc1cccc(CNCCc2c[nH]c3ccccc23)c1OC,0,-6,-1,0,-2,
Cc1ccc(OC(=O)N(C)C[C@H]2OCc3cnnn3CCCC(=O)N([C@@H](C)CO)C[C@@H]2C)cc1,/,-4,/,0,/,
CC[C@]12CCN(CC3(O)CC3)C(Cc3ccc(O)cc31)C2(C)C,/,-2,/,3,/,
CN1C(=O)/C(=C/c2ccc(N3CCCCCC3)o2)C(=O)NC1=S,1,-2,3,5,9.9*,GAA30 counter=100*;FXN GAA850 conf=47*
CC/C(=N\N1CCCCCC1)c1c(O)n(-c2ccc(C)cc2)c(=O)[nH]c1=O,0,-4,12*,-5,4,
C/C(=N\N1CCCCCC1)c1c(O)n(-c2ccc(C)cc2)c(=O)[nH]c1=O,0,-2,0,-1,3,
O=C1NC(=O)N(Cc2ccccc2)C(=O)/C1=C\C=C\c1ccco1,0,5,1,1,13*,GAA30 counter=8;FXN GAA850 conf=31*
CCC(=NCc1cc(OC)cc(OC)c1)c1c(O)[nH]c(=O)[nH]c1=O,/,0,66*,1,6,
Clc1cc(Cl)cc(CN2Cc3ccccc3-n3nncc3C2)c1,/,/,/,6,/,
O=C1C=C2C=C[C@@H]3CC2(O1)[C@H]1CCCCN31,/,-3,/,-4,8.1*,GAA30 counter=36*;FXN GAA850 conf=14*

# Assay outcomes from PubChem BioAssay.
